Most compounds without a hit are left out; they make up all but 20% or so of the library.
Shiga inhibitor = Shiga toxin inhibition. Vero cells, Shiga toxin protein synthesis inhibition reporter. inhibition, % at 38.7 µM. 290,000 tested, 9.2% active. AID 2315; in the data active = inhibition mostly above about 28%, no sharp cut-off; inactive = mostly below about 43%; note: 0% is about no effect
Pf growth 48h = inhibits P. falciparum growth in the first generation, 48 h. P. falciparum luciferase growth in erythrocytes, 48 h. Potency, µM (highest dose often 28.7 µM), inactives show at the highest dose activity change, negative = inhibition, actives largely listed as inhibitors. 310,000 tested, 5.9% active. AID 504832; note: potency is the fitted concentration of half-maximal effect; % is set by controls: 0 for no effect and ±100 for the full control effect
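Luciferase-expressing P. falciparum in infected erythrocytes (2% hematocrit, 0.1% parasitemia final) in RPMI 1640/0.5% Albumax were exposed to compound for 48 hours at 37 C, 5% CO2; growth read as luminescence.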
Pf growth 96h = inhibits malaria parasite growth, 96 h | Potency, µM (series often up to 28.7 µM), inactives show at the top dose activity change, negative = inhibition, actives largely listed as inhibitors | 320,000 tested, 6.9% active | P. falciparum luciferase reporter growth, 96 h | AID 504834; note: potency is the fitted concentration of half-maximal effect; % is set by controls: 0 for no effect and ±100 for the full control effect
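Parasite growth measured via integrated firefly luciferase reporter in P. falciparum. Infected erythrocytes at 2% hematocrit, 0.05% parasitemia final were treated 96 hours at 37 C under 5% CO2, and luminescence was read.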
Cycloheximide cs = affects cycloheximide protein synthesis inhibition readout, counter-screen | cell reporter, cycloheximide protein synthesis inhibition counterscreen | max response, % | 300,000 tested, 12% active | AID 2314; in the data active = max response mostly above about 13%, no sharp cut-off; inactive = mostly below about 14%; note: read at 38.3 µM for the half of the compounds with a filed dose; 0% is about no effect
HCMV antiviral = inhibitors of human cytomegalovirus | activity change, negative = inhibition, % at 57.5 µM | 410,000 tested, 4.5% active | HFF cells, HCMV-luciferase reporter, 72 h; active compounds read low | AID 1259415; in the data active = activity change below about -60%; inconclusive = no clear call, values can overlap the other calls; inactive = above about -39%; note: % is set by controls: 0 for no effect and ±100 for the full control effect
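Two-dose cell screen: HFF monolayers treated with compounds and infected with luciferase-expressing HCMV at 1 PFU/cell, 72 h at 37C, then lysed for luciferase measurement.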
The depositor's hits bear a star; ? = inconclusive; . = not tested or not shown; [ ] = remark or other dose. Unless noted, calls come from the whole dose curve; as a rule, active = well fitted inhibition curve with a large enough effect; inconclusive = small, poorly fitted or top-dose-only effect, or another doubt; inactive = no such curve, though single readings can be large or run the other way.

SMILES	Shiga inhibitor	Pf growth 48h	Pf growth 96h	Cycloheximide cs	HCMV antiviral
Cc1ccc(CNC(=O)CN(C(=O)C2(C)CC(=O)N=C3C=CC=CN32)c2cc(C)ccc2C)cc1 (stereo unspecified)	-6	-3%	-13%	-7	38
Cc1ccc2nc(Nc3nc(C)cc(C(F)(F)F)n3)nc(C)c2c1	-5	?	5.2µM*	-8	7
N/C(=N\OC(=O)c1ccc(Cl)cc1[N+](=O)[O-])c1cccnc1	56*	-13%	?	44*	111
CCCCc1c(-c2cccc(F)c2)ncn1CCc1ccccc1OC	.	.	.	.	-61*
CC(=O)N(Cc1cc(=O)[nH]c2ccccc12)c1cccc(C)c1	-6	?	?	5	-6
Cc1snc2sc(C(=O)c3ccc(Br)cc3)c(N)c12	28	.	263%	27*	32
COc1cccc(OC)c1C(=O)Nc1ccc(S(=O)(=O)N2CCCCC2)cc1	-4	-17%	3.3µM*	-5	0
Cc1c(O)ccc2cc(S(=O)(=O)c3ccccc3)c(=O)oc12	-1	7%[0.00184 µM]	12µM*	0	-31
O=C(O/N=C(/c1ccccc1)c1ccncc1)c1ccc(F)cc1	-4	?	23%	-7	-12
COc1cc(N)c(Cc2nccc3cc(OC)c(OC)cc23)cc1OC	-5	?	6.6µM*	-5	2
CC1Cc2ccccc2N1C(=O)CN1C(=O)C(=O)N(Cc2ccccc2)C1=O (stereo unspecified)	3	.	5%	3	38
C=CC[C@@H](CC(=O)NCCO)C(=O)N[C@H](COC(=O)[C@H](CC=C)CC(=O)OC(C)(C)C)Cc1c[nH]c2ccccc12	.	.	.	.	0
C=Cn1ccnc1P(=S)(c1ccc(Cl)cc1)c1nccn1C=C	23	16%	44%	6	-76*
CCCCOc1cccc(C(=O)Nc2sc3c(c2C(=O)OCC)CCCC3)c1	.	.	.	.	13
COc1cc(OC)cc(C(=O)N[C@H](C(=O)NCc2cccs2)C(C)C)c1	22	-22%	-12%	0	40
COCC(=O)N(Cc1cc2cc(OC)ccc2[nH]c1=O)c1ccccc1	34	20%	32%	16*	-7
CC1(C)Oc2ccc3ccc(=O)oc3c2/C(=C/Nc2ccccn2)C1=O	20	-3%	?	-3	-38
Cc1ccc2oc(-c3cccc(NC(=O)c4ccc(Br)o4)c3)nc2c1	38	.	125%	26*	36
CCN(CC)S(=O)(=O)c1cc(-c2nnc(Nc3ccc(OC)c(C(N)=O)c3)c3ccccc23)ccc1C	.	.	.	.	-65*
COc1ccc(-n2nc(C(=O)NCC(=O)NCc3ccc(F)cc3)c3ccccc3c2=O)c(OC)c1	-9	8%	10µM*	1	-39
Cc1cc(NC(=O)COC(=O)c2ccccc2S(=O)(=O)N(C)c2ccccc2)no1	-10	-6%	?	-2	-101*
C=CCOC(=O)/C(=C\c1ccccc1)NC(=O)c1ccc(C)cc1	100*	5%	-5%	36*	-67*
COC(=O)C1=C(c2ccc(F)cc2OCc2ccccc2)C[C@@H]2CC[C@H]1N2C(=O)NCC1CC1	.	10µM*	?	.	-34
CCCCCCCCCCCCCCCC(=O)OC[C@H](COP(=O)([O-])OCC[N+](C)(C)C)OC(=O)CCCCCCCCCCCCCCC	26	4%	10%	-2	.
O=C(O)CCCn1ccc2cc(S(=O)(=O)N3CCCC3)ccc21	-5	3%	13µM*	-1	-1
SMILES	Shiga inhibitor	Pf growth 48h	Pf growth 96h	Cycloheximide cs	HCMV antiviral
Cc1ccc(C(=O)OC/C(O)=C(\C#N)c2nc3ccccc3[nH]2)cc1S(=O)(=O)N1CCOCC1	8	8%	?	9	-10
CCN(CC)C(=O)CSc1nc2ccccc2c(=O)n1CCC(=O)NCc1ccc(F)cc1	9	9.3µM*	?	3	-14
CC1(C)Cc2c(c(N3CCOCC3)nc3sc(C(N)=O)c(N)c23)CO1	-18	-13%	-17%	6	-10
CC1(C)Cc2c(C#N)c(SCCOc3ccccc3)nc(N3CCOCC3)c2CO1	-2	12µM*	8.3µM*	-2	86
O=c1[nH]c(-c2cccnc2)nc2sc(-c3ccccc3)cc12	13	99%	57%	11	69
COc1ccc2c(CN(C)c3ccccc3)cc(=O)oc2c1	48	-11%	?	22*	72
CN(Cc1ccccc1)S(=O)(=O)c1ccc2[nH]c(=O)ccc2c1	-8	7%	15µM*	-2	-20
CCOc1ccc(NC(=O)C2CCCN(S(=O)(=O)c3ccc4c(c3)CC(C)N4C(C)=O)C2)cc1 (stereo unspecified)	7	?	?	-3	-17
O=S(=O)(c1ccccc1)N1CCN(C(c2ccccc2)c2ccc(OC(F)(F)F)cc2)CC1 (stereo unspecified)	-1	.	2%	-4	33
COc1ccc(NC(=O)c2cc(Br)ccc2Cl)c([N+](=O)[O-])c1	-1	-7%[5.75 µM]	1%	1	-63*
O=S(=O)(NCC1CC1)c1cc(Cl)cc(Cl)c1	1	.	13%	-3	-65*
COc1ccc(-c2ccc(C3C4C=CCCC4(C)C(=O)N3Cc3ccccc3)c(F)c2)cc1 (stereo unspecified)	-4	.	.	8	.
Cc1ccc(C(C(=O)NC2CCCCC2)N(Cc2ccco2)C(=O)C2COc3ccccc3O2)o1 (stereo unspecified)	15	7.4µM*	.	3	6
CCn1c(CCNC(=O)c2ccc(Cl)c(Cl)c2)nnc1SCCOc1ccc(OC)cc1	12	?	10µM*	1	-65*
Oc1ccccc1N=Cc1c(O)ccc2ccccc12	39*	?	10µM*	11*	-70*
Cc1cc(S(=O)(=O)Nc2cccc(-c3ccc(N4CCOCC4)nn3)c2)c(C)cc1Cl	.	.	.	.	0
CCOC(=O)c1sc2nccc(N(C)C)c2c1N=CNOCc1ccccc1	21	.	?	16*	11
O=C(Nc1ccc(Cl)cn1)c1ccc(Oc2ccccc2)cc1	32*	90%	?	34*	39
Cc1ccc(CC(=O)Nc2c(C(=O)N3CCN(c4ccccc4F)CC3)oc3ccccc23)cc1	.	.	.	.	-21
CC1=C/C(=N\OS(=O)(=O)c2ccccc2)C(C(C)C)=CC1=O	37	?	11%	21*	-82*
Cc1ccccc1OCC(=O)Nc1ccc2oc(=O)ccc2c1	54	32%	116%	33*	-1
COc1ccc(CC2(CO)CCN(Cc3ccc4nsnc4c3)CC2)cc1	-3	9%	?	1	-12
O=[N+]([O-])c1ccc(N2CCN(S(=O)(=O)c3ccccc3)CC2)cc1NCc1cccnc1	-4	9.3µM*	-1%	-1	11
Cc1nc(NCCc2ccccc2)sc1C(=O)N(C)C	58*	91%	120%	37*	0
Cc1c(Cl)cccc1NC(=O)CSc1ncc(S(=O)(=O)c2ccc(C(C)C)cc2)c(=O)[nH]1	.	.	.	.	5
SMILES	Shiga inhibitor	Pf growth 48h	Pf growth 96h	Cycloheximide cs	HCMV antiviral
Cc1ccc2nc(N3C(=O)C(O)=C(C(=O)c4ccco4)C3c3cccs3)sc2c1 (stereo unspecified)	68*	59%	371%	34*	14
CCC1(CC)C(=O)NC(=O)NC1=NCCc1ccc(O)cc1	8	-11%	2%	-2	-68*
CCOC(=O)c1c(C)nc(C(Cl)(Cl)Cl)nc1N	56*	13µM*	140%	18*	-36
Cc1cc(NC(=O)C2CCN(S(=O)(=O)c3cnc[nH]3)CC2)ccc1Br	-2	-5%	49%	-2	-18
COc1ccc(S(=O)(=O)N2CCC(C(=O)NCc3ccncc3)CC2)cc1C	-12	2%	237%	-4	-29
CCOC(=O)c1sc(Nc2nc3c(F)cccc3s2)cc1C	72*	38%	39%	38*	84

Bioassay records as filed in PubChem.
